Several values for one entry are separate records, joined by “and”; a condition that tells them apart may be missing. Identical values can stand only once. The campaign covered roughly 5,500 compounds. About 2,000 (36%) were called active. About 18% were inconclusive and are not listed. No stated cut-off is given here; in the data, active means normalized growth mostly below about 0.91 (no sharp cut-off); inconclusive means no clear call, values can overlap the other calls; inactive means mostly above about 0.92. This is one part of the list.
Assay: chemical genetic growth profiling, strain panel (AID 1159580);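 further: tested at 20 µM; growth read once vehicle control cultures reached saturation at 30 °C; 1 = growth at the plate median or of vehicle wells; lower values mean less growth of the strain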
Settings: S. cerevisiae deletion strains, growth OD

Measured: normalized growth

COc1ccc([C@@H]2CC(=O)c3c(O)cc(O[C@@H]4O[C@H](CO[C@H]5O[C@@H](C)[C@H](O)[C@@H](O)[C@H]5O)[C@@H](O)[C@H](O)[C@H]4O)cc3O2)cc1O
inactive: locus YAL013W, strain DEP1, hits give low values 0.995 | locus YAL021C, strain ccr4, hits give low values 1.01 | locus YAL026C, strain drs2, hits give low values 0.98 | locus YAL030W, strain snc1, hits give low values 0.993 | locus YBL061C, strain skt5, hits give low values 0.969 | locus YBR009C, strain hhf1, hits give low values 0.937 | locus YBR021W, strain FUR4, hits give low values 0.988 | locus YBR023C, strain chs3, hits give low values 0.993 | locus YBR171W, strain sec66, hits give low values 0.976 | locus YBR229C, strain ROT2, hits give low values 0.993 | locus YBR231C, strain swc5, hits give low values 0.987 | locus YBR279W, strain paf1, hits give low values 0.986 | locus YCL011C, strain gbp2, hits give low values 0.975 | locus YCL016C, strain dcc1, hits give low values 0.995 | locus YCL029C, strain bik1, hits give low values 0.971 | locus YCL061C, strain MRC1, hits give low values 0.977 | locus YCL069W, strain vba3, hits give low values 0.988 | locus YCR088W, strain abp1, hits give low values 0.989 | locus YDL005C, strain med2, hits give low values 0.98 | locus YDL035C, strain GPR1, hits give low values 0.991 | locus YDL040C, strain nat1, hits give low values 0.993 | locus YDL074C, strain BRE1, hits give low values 0.984 | locus YDL101C, strain DUN1, hits give low values 0.994 | locus YDL185W, strain tfp1, hits give low values 0.98 | locus YDL192W, strain arf1, hits give low values 0.993 | locus YDR001C, strain nth1, hits give low values 0.99 | locus YDR069C, strain doa4, hits give low values 0.985 | locus YDR101C, strain arx1, hits give low values 0.968 | locus YDR137W, strain rgp1, hits give low values 1.04 | locus YDR159W, strain sac3, hits give low values 0.977 | locus YDR162C, strain NBP2, hits give low values 1.01 | locus YDR195W, strain ref2 0.932 | locus YDR297W, strain sur2, hits give low values 0.98 | locus YDR318W, strain mcm21, hits give low values 0.994 | locus YDR334W, strain swr1, hits give low values 0.998 | locus YDR335W, strain msn5, hits give low values 0.982 | locus YDR388W, hits give low values 0.977 | locus YDR392W, strain spt3, hits give low values 0.907 | locus YDR502C, strain sam2, hits give low values 0.981 | locus YEL003W, strain gim4, hits give low values 0.982 | locus YEL037C, strain rad23, hits give low values 0.991 | locus YEL061C, strain CIN8 (second series), hits give low values 0.981 | locus YEL061C, strain CIN8, hits give low values 1 | locus YER015W, strain faa2, hits give low values 0.979 | locus YER016W, strain bim1, hits give low values 0.995 | locus YER110C, hits give low values 0.973 | locus YER111C, strain swi4, hits give low values 0.97 | locus YER155C, strain BEM2 (second series), hits give low values 0.987 | locus YER155C, strain BEM2, hits give low values 0.988 | locus YER167W, strain BCK2, hits give low values 0.991 | locus YFR010W, strain ubp6, hits give low values 0.976 | locus YGL078C, strain dbp3, hits give low values 0.967 | locus YGL086W, strain mad1, hits give low values 0.979 | locus YGL167C, strain pmr1, hits give low values 0.965 | locus YGL173C, strain kem1, hits give low values 0.968 | locus YGL227W, strain vid30, hits give low values 0.973 | locus YGL240W, strain doc1, hits give low values 0.98 | locus YGL248W, strain PDE1, hits give low values 1 | locus YGL253W, strain hxk2, hits give low values 0.999 | locus YGR135W, strain pre9, hits give low values 0.998 | locus YGR229C, strain SMI1, hits give low values 1 | locus YGR252W, strain gcn5, hits give low values 1.06 | locus YHR013C, strain ard1, hits give low values 0.922 | locus YHR027C, strain rpn1, hits give low values 0.99 | locus YHR030C, strain SLT2, hits give low values 0.997 and 1.05 | locus YHR079C, strain IRE1 (second series), hits give low values 0.983 | locus YHR079C, strain IRE1, hits give low values 1.03 | locus YHR094C, strain hxt1, hits give low values 0.975 | locus YHR129C, strain ARP1, hits give low values 1 | locus YHR142W, strain chs7, hits give low values 1.01 | locus YHR200W, strain rpn10, hits give low values 1 | locus YIL066C, strain RNR3, hits give low values 1 | locus YIL073C, strain SPO22, hits give low values 1 | locus YIL125W, strain kgd1, hits give low values 0.978 | locus YIR030C, strain dcg1, hits give low values 0.976 | locus YJL092W, strain hpr5, hits give low values 0.986 | locus YJL095W, strain BCK1 (second series), hits give low values 0.993 | locus YJL095W, strain BCK1, hits give low values 1.05 and 1.02 | locus YJL115W, strain asf1, hits give low values 0.993 | locus YJL129C, strain trk1, hits give low values 1.01 | locus YJL134W, strain LCB3, hits give low values 0.994 | locus YJL154C, strain vps35, hits give low values 0.998 | locus YJL164C, strain tpk1, hits give low values 1.01 | locus YJL166W, strain qcr8, hits give low values 0.992 | locus YJL168C, strain set2, hits give low values 0.984 | locus YJL187C, strain SWE1 (second series), hits give low values 1.02 | locus YJL187C, strain SWE1, hits give low values 0.991 | locus YJR043C, strain POL32, hits give low values 1.01 | locus YJR066W, strain TOR1, hits give low values 0.987 | locus YJR075W, strain HOC1, hits give low values 1 | locus YKL009W, strain mrt4, hits give low values 1.01 | locus YKL068W, hits give low values 0.984 | locus YKL085W, strain MDH1 (second series), hits give low values 0.996 | locus YKL085W, strain MDH1, hits give low values 0.996 | locus YKL160W, strain elf1, hits give low values 1.02 | locus YKL190W, strain CNB1, hits give low values 1.01 | locus YKR001C, strain vps1, hits give low values 0.948 | locus YKR026C, strain gcn3, hits give low values 0.979 | locus YKR091W, strain srl3, hits give low values 0.981 | locus YLL001W, strain dnm1, hits give low values 1.01 | locus YLL026W, hits give low values 0.999 | locus YLL041C, strain sdh2, hits give low values 0.999 | locus YLR027C, strain aat2, hits give low values 0.998 | locus YLR039C, strain RIC1, hits give low values 1.04 | locus YLR058C, strain SHM2, hits give low values 1 | locus YLR102C, strain apc9, hits give low values 0.977 | locus YLR113W, strain HOG1, hits give low values 1.05 | locus YLR221C, strain rsa3, hits give low values 0.999 | locus YLR258W, strain gsy2, hits give low values 0.988 | locus YLR262C, strain YPT6 (second series), hits give low values 1 | locus YLR262C, strain YPT6, hits give low values 1.02 | locus YLR268W, strain sec22, hits give low values 0.959 | locus YLR320W, strain mms22, hits give low values 0.97 | locus YLR330W, strain CHS5, hits give low values 0.996 | locus YLR342W, strain FKS1 (second series), hits give low values 1.03 | locus YLR342W, strain FKS1, hits give low values 0.954 | locus YLR357W, strain rsc2, hits give low values 0.97 | locus YLR370C, strain arc18, hits give low values 0.991 | locus YLR371W, strain rom2, hits give low values 0.971 | locus YLR384C, strain iki3, hits give low values 0.976 | locus YLR418C, strain cdc73, hits give low values 1 | locus YML016C, strain PPZ1, hits give low values 0.995 | locus YML032C, strain rad52, hits give low values 1 | locus YML120C, strain ndi1, hits give low values 1.01 | locus YML124C, strain tub3, hits give low values 0.986 | locus YMR058W, strain fet3, hits give low values 0.985 | locus YMR078C, strain ctf18, hits give low values 0.969 | locus YMR125W, strain sto1, hits give low values 0.972 | locus YMR129W, hits give low values 0.989 | locus YMR205C, strain PFK2, hits give low values 0.936 | locus YMR223W, strain ubp8, hits give low values 0.992 | locus YMR231W, strain pep5, hits give low values 0.969 | locus YMR307W, strain GAS1, hits give low values 1.06 | locus YNL067W, strain RPL9B, hits give low values 1.01 | locus YNL071W, strain lat1, hits give low values 0.984 | locus YNL183C, strain NPR1, hits give low values 0.996 | locus YNL209W, strain ssb2, hits give low values 0.978 | locus YNL233W, strain BNI4, hits give low values 1 | locus YNL248C, strain rpa49, hits give low values 1.04 | locus YNL250W, strain rad50, hits give low values 0.978 | locus YNL271C, strain bni1, hits give low values 1 | locus YNL298W, strain CLA4, hits give low values 0.972 | locus YNL307C, strain MCK1, hits give low values 0.97 | locus YNL322C, strain KRE1 (second series), hits give low values 0.987 | locus YNL322C, strain KRE1, hits give low values 1 | locus YNR049C, strain mso1, hits give low values 0.993 | locus YNR052C, strain pop2, hits give low values 0.986 | locus YOL006C, strain TOP1, hits give low values 0.962 | locus YOL012C, strain htz1 1.06 | locus YOL147C, strain pex11, hits give low values 0.983 | locus YOR001W, strain rrp6, hits give low values 1.03 | locus YOR061W, strain CKA2, hits give low values 0.977 | locus YOR069W, strain VPS5, hits give low values 0.992 | locus YOR070C, strain gyp1, hits give low values 1.01 | locus YOR080W, strain dia2, hits give low values 0.974 | locus YOR083W, strain WHI5, hits give low values 1.02 | locus YOR106W, strain vam3, hits give low values 1.02 | locus YOR136W, strain idh2, hits give low values 0.981 | locus YOR144C, strain elg1, hits give low values 0.987 | locus YOR184W, strain ser1, hits give low values 0.994 | locus YOR231W, strain MKK1, hits give low values 1.06 | locus YOR265W, strain rbl2, hits give low values 1 | locus YOR270C, strain vph1, hits give low values 0.989 | locus YOR290C, strain snf2, hits give low values 0.922 | locus YOR316C, strain cot1, hits give low values 0.994 | locus YPL051W, strain arl3, hits give low values 1.03 | locus YPL078C, strain atp4, hits give low values 1.01 | locus YPL106C, strain sse1, hits give low values 0.976 | locus YPL240C, strain hsp82, hits give low values 0.966 | locus YPL256C, strain CLN2, hits give low values 1.04 | locus YPR119W, strain clb2, hits give low values 0.98 | locus YPR141C, strain kar3, hits give low values 0.98 | locus YPR163C, strain tif3, hits give low values 0.984 | locus YPR167C, strain met16, hits give low values 0.972 | strain wtn01, hits give low values 0.971

— PubChem BioAssay AID1159580 (chemical genetic matrix, 2015)
